What all share (assay): PBM; 200 nM protein, PBS
Holding throughout (conditions): dsDNA, one strand shown

For assay [1], the target named is ALX3 (Homo sapiens, UniProt O95076 139-225, N203Q).
Assay [2] deals with ALX3 (Homo sapiens, UniProt O95076 139-225).
Assay [3] has as its target ALX3 (Homo sapiens, UniProt O95076 139-225, L168Q).
The target of assay [4] is ALX3 (Homo sapiens, UniProt O95076 139-225, L168V).
Assay [5] concerns the target ALX3 (Homo sapiens, UniProt O95076 139-225, N203S).
For assay [6], the target named is VAX1 (Homo sapiens, UniProt Q5SQQ9 86-172).
Assay [7] concerns the target VAX1 (Homo sapiens, UniProt Q5SQQ9 86-172, T142I).
Assay [8] deals with VAX1 (Homo sapiens, UniProt Q5SQQ9 86-172, K157R).
The target in assay [9] is PROP1 (Homo sapiens, UniProt O75360 56-141).
The target in assay [10] is T1, PAX4 (Homo sapiens, UniProt O43316 9-242, F177V).
T1 sequence: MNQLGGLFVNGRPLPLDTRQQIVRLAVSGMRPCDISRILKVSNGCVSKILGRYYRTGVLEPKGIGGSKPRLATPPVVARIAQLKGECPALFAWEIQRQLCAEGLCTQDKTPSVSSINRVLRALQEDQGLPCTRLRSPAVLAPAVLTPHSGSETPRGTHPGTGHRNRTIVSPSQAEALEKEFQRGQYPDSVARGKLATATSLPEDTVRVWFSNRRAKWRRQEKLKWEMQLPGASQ

The target of assay [11] is T2, PAX4 (Homo sapiens, UniProt O43316 9-242, R227W).
T2 sequence: T1 sequence with V169F, R219W

Assay [12] deals with HOXD13 (Homo sapiens, UniProt P35453 263-343, T313R).
In assay [13] the target is HOXD13 (Homo sapiens, UniProt P35453 263-343).
For assay [14], the target named is HOXD13 (Homo sapiens, UniProt P35453 263-343, T313A).
For assay [15], the target named is T3, NKX2-6 (Homo sapiens, UniProt A6NCS4 118-204).
T3 sequence: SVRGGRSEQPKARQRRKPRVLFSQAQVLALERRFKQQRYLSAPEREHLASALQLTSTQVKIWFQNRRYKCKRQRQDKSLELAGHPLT

Assay [16] deals with PROP1 (Homo sapiens, UniProt O75360 56-141, R99H).
Assay [17] deals with T4, NKX2-6 (Homo sapiens, UniProt A6NCS4 118-204, F151L).
T4 sequence: T3 sequence with F34L

The target of assay [18] is PROP1 (Homo sapiens, UniProt O75360 56-141, F88S).

Where a chain is given by its changes, count along the chain named.

Experimental findings from paper PMC11006913 are described below.

Sequence of VAX1 (Homo sapiens, UniProt Q5SQQ9 86-172) (Q5SQQ9 86-172): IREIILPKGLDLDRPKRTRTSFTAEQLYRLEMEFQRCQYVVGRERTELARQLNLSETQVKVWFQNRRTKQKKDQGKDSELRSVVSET
Sequence of ALX3 (Homo sapiens, UniProt O95076 139-225, L168V) (O95076 139-225 L168V): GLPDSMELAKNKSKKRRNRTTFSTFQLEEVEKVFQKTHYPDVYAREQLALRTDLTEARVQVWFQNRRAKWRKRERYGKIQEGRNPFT
Sequence of ALX3 (Homo sapiens, UniProt O95076 139-225, N203S) (O95076 139-225 N203S): as the sequence (O95076 139-225 L168V) above, with V30L, N65S counted along it
Sequence of ALX3 (Homo sapiens, UniProt O95076 139-225) (O95076 139-225): as the sequence (O95076 139-225 L168V) above, with V30L counted along it
Sequence of VAX1 (Homo sapiens, UniProt Q5SQQ9 86-172, K157R) (Q5SQQ9 86-172 K157R): as the sequence (Q5SQQ9 86-172) above, with K72R counted along it
Sequence of ALX3 (Homo sapiens, UniProt O95076 139-225, L168Q) (O95076 139-225 L168Q): as the sequence (O95076 139-225 L168V) above, with V30Q counted along it
Sequence of ALX3 (Homo sapiens, UniProt O95076 139-225, N203Q) (O95076 139-225 N203Q): as the sequence (O95076 139-225 L168V) above, with V30L, N65Q counted along it
Sequence of VAX1 (Homo sapiens, UniProt Q5SQQ9 86-172, T142I) (Q5SQQ9 86-172 T142I): as the sequence (Q5SQQ9 86-172) above, with T57I counted along it
Sequence of PROP1 (Homo sapiens, UniProt O75360 56-141) (O75360 56-141): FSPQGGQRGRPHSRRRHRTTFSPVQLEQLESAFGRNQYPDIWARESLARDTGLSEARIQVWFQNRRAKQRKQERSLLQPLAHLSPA
Sequence of HOXD13 (Homo sapiens, UniProt P35453 263-343) (P35453 263-343): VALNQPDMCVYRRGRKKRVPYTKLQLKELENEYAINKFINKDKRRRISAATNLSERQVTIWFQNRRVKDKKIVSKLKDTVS
Sequence of HOXD13 (Homo sapiens, UniProt P35453 263-343, T313A) (P35453 263-343 T313A): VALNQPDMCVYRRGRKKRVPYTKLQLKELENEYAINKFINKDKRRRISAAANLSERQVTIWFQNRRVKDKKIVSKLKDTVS
Sequence of HOXD13 (Homo sapiens, UniProt P35453 263-343, T313R) (P35453 263-343 T313R): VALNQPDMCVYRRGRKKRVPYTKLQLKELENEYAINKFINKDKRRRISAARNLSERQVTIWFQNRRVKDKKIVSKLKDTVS
Sequence of PROP1 (Homo sapiens, UniProt O75360 56-141, R99H) (O75360 56-141 R99H): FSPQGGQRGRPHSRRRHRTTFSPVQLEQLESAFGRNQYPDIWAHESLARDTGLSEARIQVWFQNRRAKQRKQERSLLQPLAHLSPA
Sequence of PROP1 (Homo sapiens, UniProt O75360 56-141, F88S) (O75360 56-141 F88S): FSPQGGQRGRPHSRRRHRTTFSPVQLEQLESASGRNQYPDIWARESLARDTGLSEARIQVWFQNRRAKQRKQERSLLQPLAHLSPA

Regarding CCGCGGAC, the binding signal is 7.74 upbm affinity estimate (log intensity, higher = more binding, comparable within an allelic series) with ALX3 [1]; 7.45 upbm affinity estimate (log intensity, higher = more binding, comparable within an allelic series) with ALX3 [2]; 7.7 upbm affinity estimate (log intensity, higher = more binding, comparable within an allelic series) with ALX3 [3]; 7.67 upbm affinity estimate (log intensity, higher = more binding, comparable within an allelic series) with ALX3 [4]; 7.75 upbm affinity estimate (log intensity, higher = more binding, comparable within an allelic series) with ALX3 [5].

Turning to CATATTAC, the binding signal is 8.38 upbm affinity estimate (log intensity, higher = more binding, comparable within an allelic series) with ALX3 [1]; 10.5 upbm affinity estimate (log intensity, higher = more binding, comparable within an allelic series) with ALX3 [2]; 10.8 upbm affinity estimate (log intensity, higher = more binding, comparable within an allelic series) in the assay with VAX1 [6]; 10.4 upbm affinity estimate (log intensity, higher = more binding, comparable within an allelic series) with VAX1 [7]; 10.5 upbm affinity estimate (log intensity, higher = more binding, comparable within an allelic series) with VAX1 [8].

For the sequence CACCGCCG, the binding signal is 7.75 upbm affinity estimate (log intensity, higher = more binding, comparable within an allelic series) with ALX3 [1]; 7.68 upbm affinity estimate (log intensity, higher = more binding, comparable within an allelic series) with ALX3 [2]; 7.66 upbm affinity estimate (log intensity, higher = more binding, comparable within an allelic series) with ALX3 [3]; 7.7 upbm affinity estimate (log intensity, higher = more binding, comparable within an allelic series) in the assay with ALX3 [4]; 7.75 upbm affinity estimate (log intensity, higher = more binding, comparable within an allelic series) with ALX3 [5].

On to CAGTCGCA, for which the binding signal with ALX3 [1] was 7.8 upbm affinity estimate (log intensity, higher = more binding, comparable within an allelic series); in the assay with ALX3 [2], 7.85 upbm affinity estimate (log intensity, higher = more binding, comparable within an allelic series); in the assay with ALX3 [3], 7.89 upbm affinity estimate (log intensity, higher = more binding, comparable within an allelic series); in the assay with ALX3 [4], 7.88 upbm affinity estimate (log intensity, higher = more binding, comparable within an allelic series); with ALX3 [5] it was 7.8 upbm affinity estimate (log intensity, higher = more binding, comparable within an allelic series).

With GGATGGCC, the binding signal with ALX3 [1] is 7.66 upbm affinity estimate (log intensity, higher = more binding, comparable within an allelic series); in the assay with ALX3 [2] it was 7.74 upbm affinity estimate (log intensity, higher = more binding, comparable within an allelic series); with ALX3 [3], 7.73 upbm affinity estimate (log intensity, higher = more binding, comparable within an allelic series); with ALX3 [4] it was 7.67 upbm affinity estimate (log intensity, higher = more binding, comparable within an allelic series); in the assay with ALX3 [5], 7.67 upbm affinity estimate (log intensity, higher = more binding, comparable within an allelic series).

On to CGAAATCA, for which the binding signal with ALX3 [1] is 8.09 upbm affinity estimate (log intensity, higher = more binding, comparable within an allelic series); with ALX3 [2] it was 9.04 upbm affinity estimate (log intensity, higher = more binding, comparable within an allelic series); with PROP1 [9], 7.77 upbm affinity estimate (log intensity, higher = more binding, comparable within an allelic series); with ALX3 [5], 8.15 upbm affinity estimate (log intensity, higher = more binding, comparable within an allelic series).

On to AGGCACGC, for which the binding signal is 7.63 upbm affinity estimate (log intensity, higher = more binding, comparable within an allelic series) with ALX3 [1]; 7.78 upbm affinity estimate (log intensity, higher = more binding, comparable within an allelic series) with ALX3 [2]; 7.71 upbm affinity estimate (log intensity, higher = more binding, comparable within an allelic series) with ALX3 [3]; 7.61 upbm affinity estimate (log intensity, higher = more binding, comparable within an allelic series) in the assay with ALX3 [4]; 7.64 upbm affinity estimate (log intensity, higher = more binding, comparable within an allelic series) with ALX3 [5].

With ATATAATA, the binding signal was 8.64 upbm affinity estimate (log intensity, higher = more binding, comparable within an allelic series) with ALX3 [1]; 10.8 upbm affinity estimate (log intensity, higher = more binding, comparable within an allelic series) with PAX4 [10]; 10.9 upbm affinity estimate (log intensity, higher = more binding, comparable within an allelic series) with PAX4 [11]; 8.68 upbm affinity estimate (log intensity, higher = more binding, comparable within an allelic series) in the assay with ALX3 [5].

In the case of GACATAAC, the binding signal was 8.29 upbm affinity estimate (log intensity, higher = more binding, comparable within an allelic series) in the assay with ALX3 [1] and 9.44 upbm affinity estimate (log intensity, higher = more binding, comparable within an allelic series) with ALX3 [2].

With ATTTACGG, the binding signal was 8.3 upbm affinity estimate (log intensity, higher = more binding, comparable within an allelic series) with ALX3 [1] and 10.1 upbm affinity estimate (log intensity, higher = more binding, comparable within an allelic series) in the assay with ALX3 [2].

As to CCACAGGG, the binding signal with ALX3 [1] was 7.75 upbm affinity estimate (log intensity, higher = more binding, comparable within an allelic series); in the assay with HOXD13 [12] it was 9.71 upbm affinity estimate (log intensity, higher = more binding, comparable within an allelic series); with HOXD13 [13], 9.49 upbm affinity estimate (log intensity, higher = more binding, comparable within an allelic series); with ALX3 [2], 7.62 upbm affinity estimate (log intensity, higher = more binding, comparable within an allelic series); with ALX3 [3], 7.81 upbm affinity estimate (log intensity, higher = more binding, comparable within an allelic series); with HOXD13 [14], 9.58 upbm affinity estimate (log intensity, higher = more binding, comparable within an allelic series). Moreover, the binding signal with ALX3 [4] was 7.81 upbm affinity estimate (log intensity, higher = more binding, comparable within an allelic series); with ALX3 [5], 7.73 upbm affinity estimate (log intensity, higher = more binding, comparable within an allelic series).

Take ATATTATA: the binding signal with ALX3 [1] was 8.63 upbm affinity estimate (log intensity, higher = more binding, comparable within an allelic series); in the assay with PAX4 [10], 10.7 upbm affinity estimate (log intensity, higher = more binding, comparable within an allelic series); with PAX4 [11], 10.9 upbm affinity estimate (log intensity, higher = more binding, comparable within an allelic series); in the assay with ALX3 [5], 8.69 upbm affinity estimate (log intensity, higher = more binding, comparable within an allelic series).

For CGGCCCAG, the binding signal with ALX3 [1] was 7.75 upbm affinity estimate (log intensity, higher = more binding, comparable within an allelic series); with NKX2-6 [15], 8.83 upbm affinity estimate (log intensity, higher = more binding, comparable within an allelic series); with ALX3 [2], 7.72 upbm affinity estimate (log intensity, higher = more binding, comparable within an allelic series); in the assay with PROP1 [9] it was 6.51 upbm affinity estimate (log intensity, higher = more binding, comparable within an allelic series); in the assay with PROP1 [16], 6.59 upbm affinity estimate (log intensity, higher = more binding, comparable within an allelic series); with ALX3 [3], 7.67 upbm affinity estimate (log intensity, higher = more binding, comparable within an allelic series). For the same sequence, the binding signal with NKX2-6 [17] is 9.1 upbm affinity estimate (log intensity, higher = more binding, comparable within an allelic series); in the assay with ALX3 [4], 7.67 upbm affinity estimate (log intensity, higher = more binding, comparable within an allelic series); with PROP1 [18], 6.34 upbm affinity estimate (log intensity, higher = more binding, comparable within an allelic series); with ALX3 [5], 7.74 upbm affinity estimate (log intensity, higher = more binding, comparable within an allelic series).

For the sequence GCACCCCC, the binding signal in the assay with ALX3 [1] was 7.73 upbm affinity estimate (log intensity, higher = more binding, comparable within an allelic series); with NKX2-6 [15], 9.22 upbm affinity estimate (log intensity, higher = more binding, comparable within an allelic series); in the assay with ALX3 [2] it was 7.8 upbm affinity estimate (log intensity, higher = more binding, comparable within an allelic series); with ALX3 [3], 7.58 upbm affinity estimate (log intensity, higher = more binding, comparable within an allelic series); in the assay with NKX2-6 [17], 9.15 upbm affinity estimate (log intensity, higher = more binding, comparable within an allelic series); with ALX3 [4], 7.59 upbm affinity estimate (log intensity, higher = more binding, comparable within an allelic series). Further, the binding signal with ALX3 [5] was 7.76 upbm affinity estimate (log intensity, higher = more binding, comparable within an allelic series).

For AATATTCG, the binding signal in the assay with ALX3 [1] is 8.28 upbm affinity estimate (log intensity, higher = more binding, comparable within an allelic series); with ALX3 [2], 9.33 upbm affinity estimate (log intensity, higher = more binding, comparable within an allelic series).

Regarding GCTCTGCC, the binding signal with ALX3 [1] was 7.7 upbm affinity estimate (log intensity, higher = more binding, comparable within an allelic series); with ALX3 [2] it was 7.55 upbm affinity estimate (log intensity, higher = more binding, comparable within an allelic series); with VAX1 [6] it was 7.01 upbm affinity estimate (log intensity, higher = more binding, comparable within an allelic series); with ALX3 [3], 7.72 upbm affinity estimate (log intensity, higher = more binding, comparable within an allelic series); with ALX3 [4], 7.75 upbm affinity estimate (log intensity, higher = more binding, comparable within an allelic series); in the assay with VAX1 [7], 7.19 upbm affinity estimate (log intensity, higher = more binding, comparable within an allelic series). Besides, the binding signal was 7.71 upbm affinity estimate (log intensity, higher = more binding, comparable within an allelic series) in the assay with ALX3 [5] and 7.08 upbm affinity estimate (log intensity, higher = more binding, comparable within an allelic series) with VAX1 [8].

Turning to CCCGAGAG, the binding signal with ALX3 [1] is 7.84 upbm affinity estimate (log intensity, higher = more binding, comparable within an allelic series); with ALX3 [2] it was 7.81 upbm affinity estimate (log intensity, higher = more binding, comparable within an allelic series); with ALX3 [3] it was 7.74 upbm affinity estimate (log intensity, higher = more binding, comparable within an allelic series); with ALX3 [4] it was 7.83 upbm affinity estimate (log intensity, higher = more binding, comparable within an allelic series); with ALX3 [5] it was 7.85 upbm affinity estimate (log intensity, higher = more binding, comparable within an allelic series).

CAGCACCC: the binding signal in the assay with ALX3 [1] was 7.8 upbm affinity estimate (log intensity, higher = more binding, comparable within an allelic series); in the assay with ALX3 [2], 7.73 upbm affinity estimate (log intensity, higher = more binding, comparable within an allelic series); in the assay with ALX3 [3] it was 7.75 upbm affinity estimate (log intensity, higher = more binding, comparable within an allelic series); with ALX3 [4], 7.68 upbm affinity estimate (log intensity, higher = more binding, comparable within an allelic series); with ALX3 [5] it was 7.8 upbm affinity estimate (log intensity, higher = more binding, comparable within an allelic series).

Regarding AGCCGGCG, the binding signal is 7.78 upbm affinity estimate (log intensity, higher = more binding, comparable within an allelic series) with ALX3 [1]; 7.6 upbm affinity estimate (log intensity, higher = more binding, comparable within an allelic series) with ALX3 [2]; 6.78 upbm affinity estimate (log intensity, higher = more binding, comparable within an allelic series) with VAX1 [6]; 7.66 upbm affinity estimate (log intensity, higher = more binding, comparable within an allelic series) with ALX3 [3]; 7.63 upbm affinity estimate (log intensity, higher = more binding, comparable within an allelic series) in the assay with ALX3 [4]; 6.99 upbm affinity estimate (log intensity, higher = more binding, comparable within an allelic series) with VAX1 [7]. For the same sequence, the binding signal is 7.77 upbm affinity estimate (log intensity, higher = more binding, comparable within an allelic series) in the assay with ALX3 [5] and 6.79 upbm affinity estimate (log intensity, higher = more binding, comparable within an allelic series) in the assay with VAX1 [8].

Regarding ATAAATGG, the binding signal with ALX3 [1] is 8.33 upbm affinity estimate (log intensity, higher = more binding, comparable within an allelic series); with ALX3 [2], 9.85 upbm affinity estimate (log intensity, higher = more binding, comparable within an allelic series).

With CAGTTACG, the binding signal was 8 upbm affinity estimate (log intensity, higher = more binding, comparable within an allelic series) in the assay with ALX3 [1]; 8.89 upbm affinity estimate (log intensity, higher = more binding, comparable within an allelic series) in the assay with ALX3 [2]; 8.09 upbm affinity estimate (log intensity, higher = more binding, comparable within an allelic series) with ALX3 [3]; 8.1 upbm affinity estimate (log intensity, higher = more binding, comparable within an allelic series) in the assay with ALX3 [4]; 8.08 upbm affinity estimate (log intensity, higher = more binding, comparable within an allelic series) in the assay with ALX3 [5].
